In the library only some 3.6% were active in any assay of this set; here they are far more common.
Pf apPOL inh – Pf-apPOL inhibitors, biochemical, fluorescence. Plasmodium falciparum apicoplast DNA polymerase (apPOL). Recombinant Pf-apPOL, molecular beacon fluorescence, 1.5 h. inhibition, % at 10 µM. 210,000 tested, 0.25% active. AID 1794808, 2022
mHTT-CaM PPI inh – mutant huntingtin-calmodulin interaction inhibitors – biochemical, AlphaScreen, primary screen. inhibition, % at 15 µM. AlphaScreen His-mHTT/GST-CaM binding, luminescence. AID 1671202, 2021. 190,000 tested, 3.6% active
Target sequence (P42858 whole entry, looked up, change not shown): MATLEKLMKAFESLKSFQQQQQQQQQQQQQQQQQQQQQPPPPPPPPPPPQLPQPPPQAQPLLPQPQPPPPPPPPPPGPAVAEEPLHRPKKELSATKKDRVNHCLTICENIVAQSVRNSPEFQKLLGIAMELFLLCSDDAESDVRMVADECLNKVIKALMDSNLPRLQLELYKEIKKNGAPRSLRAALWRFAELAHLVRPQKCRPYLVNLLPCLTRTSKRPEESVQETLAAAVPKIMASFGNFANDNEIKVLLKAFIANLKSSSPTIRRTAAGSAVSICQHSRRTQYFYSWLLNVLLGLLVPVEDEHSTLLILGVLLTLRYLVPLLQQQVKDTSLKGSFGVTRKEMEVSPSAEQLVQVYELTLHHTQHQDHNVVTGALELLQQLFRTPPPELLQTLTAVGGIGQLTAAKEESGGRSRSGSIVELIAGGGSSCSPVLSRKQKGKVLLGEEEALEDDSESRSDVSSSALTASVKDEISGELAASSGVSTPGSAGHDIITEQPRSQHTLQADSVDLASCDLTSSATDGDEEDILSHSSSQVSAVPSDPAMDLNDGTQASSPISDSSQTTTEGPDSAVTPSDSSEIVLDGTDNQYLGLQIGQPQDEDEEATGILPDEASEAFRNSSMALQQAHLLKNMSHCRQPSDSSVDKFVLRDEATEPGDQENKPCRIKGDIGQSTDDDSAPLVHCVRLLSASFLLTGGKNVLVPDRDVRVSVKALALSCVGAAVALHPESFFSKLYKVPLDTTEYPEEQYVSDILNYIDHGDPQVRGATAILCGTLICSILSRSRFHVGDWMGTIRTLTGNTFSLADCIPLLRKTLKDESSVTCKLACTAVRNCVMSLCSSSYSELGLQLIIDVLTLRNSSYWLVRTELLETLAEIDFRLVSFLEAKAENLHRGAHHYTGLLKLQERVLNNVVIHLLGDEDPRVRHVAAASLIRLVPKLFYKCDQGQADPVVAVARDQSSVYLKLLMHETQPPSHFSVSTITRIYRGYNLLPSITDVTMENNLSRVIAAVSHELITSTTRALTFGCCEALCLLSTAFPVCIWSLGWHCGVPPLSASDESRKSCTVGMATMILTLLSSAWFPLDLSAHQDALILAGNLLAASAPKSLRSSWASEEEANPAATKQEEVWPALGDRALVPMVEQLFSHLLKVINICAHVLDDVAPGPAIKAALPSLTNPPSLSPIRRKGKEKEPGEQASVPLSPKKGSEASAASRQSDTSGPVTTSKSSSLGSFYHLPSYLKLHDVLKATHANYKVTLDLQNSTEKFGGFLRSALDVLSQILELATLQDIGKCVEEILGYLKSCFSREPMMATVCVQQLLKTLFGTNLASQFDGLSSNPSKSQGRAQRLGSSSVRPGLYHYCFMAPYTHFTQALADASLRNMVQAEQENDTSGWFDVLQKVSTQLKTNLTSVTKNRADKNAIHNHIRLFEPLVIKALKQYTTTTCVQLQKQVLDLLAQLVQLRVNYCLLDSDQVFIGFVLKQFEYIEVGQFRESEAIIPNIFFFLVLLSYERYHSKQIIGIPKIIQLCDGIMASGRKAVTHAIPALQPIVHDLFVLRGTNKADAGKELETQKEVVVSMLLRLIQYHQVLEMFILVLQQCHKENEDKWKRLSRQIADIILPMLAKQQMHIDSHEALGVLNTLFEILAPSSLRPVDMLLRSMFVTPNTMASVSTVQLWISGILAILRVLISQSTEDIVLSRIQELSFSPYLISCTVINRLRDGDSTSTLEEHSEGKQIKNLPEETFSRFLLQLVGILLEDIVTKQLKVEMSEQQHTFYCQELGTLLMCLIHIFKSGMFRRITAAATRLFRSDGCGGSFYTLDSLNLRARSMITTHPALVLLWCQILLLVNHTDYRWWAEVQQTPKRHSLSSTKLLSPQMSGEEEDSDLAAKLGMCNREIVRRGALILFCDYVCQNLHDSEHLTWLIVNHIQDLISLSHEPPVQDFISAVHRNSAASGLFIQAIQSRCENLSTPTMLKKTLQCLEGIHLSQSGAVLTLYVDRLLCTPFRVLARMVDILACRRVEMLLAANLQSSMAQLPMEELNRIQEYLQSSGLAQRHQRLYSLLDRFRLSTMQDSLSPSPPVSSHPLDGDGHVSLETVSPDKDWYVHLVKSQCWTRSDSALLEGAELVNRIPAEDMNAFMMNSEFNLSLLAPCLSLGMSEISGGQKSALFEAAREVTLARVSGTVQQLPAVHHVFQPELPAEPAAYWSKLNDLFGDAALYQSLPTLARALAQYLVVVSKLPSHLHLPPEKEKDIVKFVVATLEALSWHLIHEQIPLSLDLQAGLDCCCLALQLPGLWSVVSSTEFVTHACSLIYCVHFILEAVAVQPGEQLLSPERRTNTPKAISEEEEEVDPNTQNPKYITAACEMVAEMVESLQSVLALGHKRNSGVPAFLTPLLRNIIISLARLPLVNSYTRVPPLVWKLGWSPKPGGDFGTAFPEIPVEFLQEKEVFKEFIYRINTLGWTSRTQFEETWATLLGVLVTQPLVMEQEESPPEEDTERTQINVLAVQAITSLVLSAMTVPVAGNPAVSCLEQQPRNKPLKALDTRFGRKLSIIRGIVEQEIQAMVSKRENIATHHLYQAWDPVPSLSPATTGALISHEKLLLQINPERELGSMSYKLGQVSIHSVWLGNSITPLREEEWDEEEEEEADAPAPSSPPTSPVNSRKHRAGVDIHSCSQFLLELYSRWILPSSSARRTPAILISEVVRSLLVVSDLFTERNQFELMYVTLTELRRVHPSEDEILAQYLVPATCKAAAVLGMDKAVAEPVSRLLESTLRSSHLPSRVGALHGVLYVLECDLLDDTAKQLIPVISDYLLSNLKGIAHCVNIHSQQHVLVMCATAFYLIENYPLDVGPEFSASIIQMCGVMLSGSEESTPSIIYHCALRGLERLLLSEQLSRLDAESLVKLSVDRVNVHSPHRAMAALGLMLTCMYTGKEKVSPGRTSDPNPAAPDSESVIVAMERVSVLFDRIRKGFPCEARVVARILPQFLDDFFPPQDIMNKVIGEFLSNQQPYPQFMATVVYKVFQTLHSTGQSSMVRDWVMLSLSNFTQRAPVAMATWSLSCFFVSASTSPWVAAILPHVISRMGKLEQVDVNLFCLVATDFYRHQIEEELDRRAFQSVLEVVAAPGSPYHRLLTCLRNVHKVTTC
Large screens that a line does not name were inactive. No stated cut-off is given here; in the data, active means inhibition above about 50%; inactive means the rest.

Cc1cccc(NC(=O)COc2ccc(Cl)c(C)c2)n1	none
COc1cc(/C=C2\C(=O)NC(=O)N(c3cccc(C)c3)C2=O)cc(OC)c1O	none
COc1ccc2c(CN3CCCCCC3)cc(=O)oc2c1	none
COc1cc(/C=C/c2nc(-c3ccccc3O)n(-c3ccccc3)n2)ccc1O	mHTT-CaM PPI inh 88
O=c1c2c(nc3cc(-c4ccccc4)[nH]n13)CCN(S(=O)(=O)c1cc(F)cc(F)c1)C2	none
O=C1c2cccnc2C(=O)N1Cc1ccc(Cl)cc1	none
O=[N+]([O-])C(/C=C(\Cl)[N+](=O)[O-])=C1Nc2ccccc2N1	mHTT-CaM PPI inh 88.0
CC1CCN(C(=O)C2c3ccccc3CCN2CC(=O)Nc2ccc(F)cc2Cl)CC1 (configuration not stated)	mHTT-CaM PPI inh 88
COc1ccc(-c2[nH]nc3c2C2(C(=O)N(CC(=O)O)c4ccccc42)C(C#N)=C(N)O3)cc1 (configuration not stated)	Pf apPOL inh 72.4
CCN(CC)C(=O)C1CCCN(c2ccc([N+](=O)[O-])cc2C=O)C1 (configuration not stated)	mHTT-CaM PPI inh 70
COc1ccc(-c2csc(Nc3ccc(Cl)cc3)n2)cc1F	mHTT-CaM PPI inh 95
CC12CC(NC(=O)N1CCc1ccccc1)c1ccccc1O2 (configuration not stated)	none
CC(C)S(=O)(=O)c1csc(C(=O)NNC(=O)Nc2ccccc2)c1Cl	none (no result: mHTT-CaM PPI inh)
CCn1c(=O)c(NCCCN2CCCc3ccccc32)nc2ccncc21	mHTT-CaM PPI inh 67
O=C(Nc1ccc(O)c2c(=O)cc(-c3ccccc3Cl)oc12)c1ccc(Cl)cc1Cl	none
COc1cc2c(cc1OC)-c1nnc(-c3ccco3)n1C(C)(C)C2	none
COCCCN1COc2ccc3c(c2C1)OC(=Cc1ccccc1)C3=O	none
O=C(Nc1ccc(O)cc1)c1cc(S(=O)(=O)N2CCOCC2)c(Cl)cc1Cl	none
COc1cc(OC)c(CNc2ccc(F)c(F)c2)cc1Br	none
CCSc1nnc2c(n1)OC(c1ccccc1OC)N(C(C)=O)c1ccccc1-2 (configuration not stated)	none
O=[N+]([O-])c1cccc(CN2CCN(Cc3ccncc3)CC2)c1	none
O=C(CCCn1cnc(-c2ccccc2)cc1=O)NCC(F)(F)F	none
Cc1cc(C)c([N+](=O)[O-])c(C)c1C1C(C#N)=C(N)SC(N)=C1C#N	mHTT-CaM PPI inh 65
COc1cccc2c1OC1(C)CC2NC(=O)N1c1ccccc1 (configuration not stated)	none
O=S1(=O)N=C(Nc2ccccc2O)c2ccccc21	none
COc1cc(OC)c(OC)cc1CN1CCc2nc(N3CCN(C)CC3)ncc2C1	none
CCOc1ccc(-c2c(C#N)c(N)nc(SCC(=O)c3ccc(C)cc3)c2C#N)cc1	none
COC(=O)c1ccc(-c2csc(NC(=O)c3cc(C)no3)n2)cc1	none
COc1ccc(C=Nc2ccc(C)cc2C)cc1O	none
NC(=O)CSc1nnc(-c2ccncc2)o1	none
Cc1ccc(C(=O)Nc2ccc(-c3nc4ncccc4o3)cc2)cc1Cl	none
O=C(c1cccc2[nH]ccc12)N1CCC2(CC1)NC(=O)N(Cc1ccc(Cl)cc1)C2=O	none
O=c1[nH]c2c(s1)C1c3ccccc3OC3CCCC(S2)C31 (configuration not stated)	mHTT-CaM PPI inh 52
O=C(CCSc1ccc(Cl)cc1)Nc1nnc(COc2ccccc2)o1	none
O=C(Nc1c2c(nn1-c1cccc(Cl)c1)CSC2)c1cccc(Cl)c1	none
O=Cc1ccc(N2CCCC2)o1	none (no result: Pf apPOL inh)
COc1ccc(C(C)NC(C)=O)cc1OC (configuration not stated)	none
Cn1nc(C(=O)NCc2ccc(F)cc2)c2c1CCN(C(=O)c1ccc(F)cc1)C2	none
OC(c1ccc2c(c1)OCO2)c1nccc2ccccc12 (configuration not stated)	none
O=C(Cn1c(=O)n(-c2ccc(F)cc2)c(=O)c2sccc21)NC1CCCC1	none
Cc1c(C)n(CC(O)CNC2CCCCC2)c2ccccc12 (configuration not stated)	none
CCN(CC)CCC(c1ccc(N(C)C)cc1)c1c(O)cc(OC)cc1OC (configuration not stated)	mHTT-CaM PPI inh 70
O=C(NCCCN1CCCc2ccccc21)C1CCc2nc(N3CCCCC3)ncc2C1 (configuration not stated)	mHTT-CaM PPI inh 54
CN(C)S(=O)(=O)c1ccc(C(=O)N2Cc3nn(C(C)(C)C)c(-n4cccc4)c3C2)cc1	mHTT-CaM PPI inh 53.8
Cc1cc(C)cc(C(=O)N2CCC3(CC2)NC(=O)c2cccc(Cl)c2N3)c1	none
O=c1oc2ccc(Cl)cc2cc1-c1nc(-c2ccc([N+](=O)[O-])cc2)n[nH]1	none
Cc1ccc(CNS(=O)(=O)c2ccc(F)c(C(=O)Nc3c(C)cccc3C)c2)cc1	none
O=C1C(=O)N(Cc2ccc(F)cc2)c2ccc([N+](=O)[O-])cc21	none
Cc1c(CC(Cl)(Cl)Cl)c2c(n1-c1cccnc1)CCCC2=O	none
Cc1ccnc(NC(=O)c2cccc(Cl)c2)c1	none
c1ccc(-c2csc(Nc3ncccn3)n2)cc1	none
O=C(O)CCCC(=O)Nc1nc(-c2ccc(Cl)cc2Cl)cs1	none
COc1ccc(C=C2Oc3cc(C)c(CN4CCN(C)CC4)c(O)c3C2=O)cc1	mHTT-CaM PPI inh 79.4
CCOc1ccccc1C(=O)NCCSc1c(C)[nH]c2ccccc12	mHTT-CaM PPI inh 71
c1ccc2c(c1)NC(c1ccc3c(c1)OCCO3)n1cccc1-2 (configuration not stated)	none (no result: mHTT-CaM PPI inh)
COc1ccc(CC(=O)N(C)c2ccccc2)cc1	none
O=C(CSc1ccccc1)N1CCN(c2cccc(Cl)c2)CC1	none
CC(=O)NC(c1ccco1)c1cc([N+](=O)[O-])c2cccnc2c1O (configuration not stated)	mHTT-CaM PPI inh 100
Cc1c(C(=O)NCc2ccccn2)oc2ccc(S(=O)(=O)N3CCCCC3)cc12	mHTT-CaM PPI inh 58
COC(=O)c1cnc2nc(C)ccc2c1Nc1ccc(F)c(C#N)c1	none
COc1cc(O)c(C(CCN2CCOCC2)c2ccc3c(c2)OCO3)c(OC)c1 (configuration not stated)	none
O=C(c1ccc(-c2ccsc2)nc1)N1CCN(C2CCCCC2)CC1	none
Cc1ccccc1CNC(=O)C1(C)CCCN(S(=O)(=O)c2ccc(F)c(Cl)c2)C1 (configuration not stated)	mHTT-CaM PPI inh 83.8
Cn1nc(C(=O)NCc2ccccc2)c2c1CCN(C(=O)COc1ccc(Cl)cc1)C2	mHTT-CaM PPI inh 87
O=C(CCC(=O)N1CCN(Cc2csc(-c3ccccc3)n2)CC1)c1ccccc1	none
Oc1ccc(I)cc1C=Nc1cc(Cl)ccc1O	none
CCN(CC)S(=O)(=O)N1CCC(C(=O)NC2CCCc3ccccc32)CC1 (configuration not stated)	none
Cc1ccc(C(=O)Nc2cccc(Cl)c2)cc1S(=O)(=O)N1CCOCC1	none
CSc1nnc(-c2ccccc2N)c(=O)[nH]1	none
Cc1cccc(-n2nc3c(c2NC(=O)/C=C/c2ccccc2)CSC3)c1C	mHTT-CaM PPI inh 94.0
CCN(CC)c1ccc(C2Oc3nc(SC)nnc3-c3ccccc3N2C(C)=O)c(OC)c1 (configuration not stated)	mHTT-CaM PPI inh 59
Brc1cccc(C2C=C(c3cccs3)Nc3ncnn32)c1 (configuration not stated)	Pf apPOL inh 65.4
Cc1ccc(S(=O)(=O)N2CCC(=O)N([C@H](COCc3ccc(C(F)(F)F)cc3)Cc3ccccc3)CC2)cc1	none
Cc1cccc(NC(=O)C(=O)NCC2CCN(C(C)C)CC2)c1	none
